Experimental data as given in PubChem BioAssay AID588519 (ICCB-Longwood Screening Facility, Harvard Medical School, 2011).
Values joined by “and” are separate entries in the source; they are usually repeats but may differ in a detail not shown here. Equal values may be shown once. About 1,000 (0.67%) of roughly 150,000 compounds were called active. Cut-off read from the data, not from the text of the source: active = % elongation below about 90%; inactive = the rest, inconclusive results apart. The entries come from a sample that favours actives as a whole.

Biological target: Genome polyprotein (Poliovirus type 1 (strain Mahoney)) (UniProt P03300)
Assay: inhibitors of poliovirus polymerase RNA elongation – biochemical, fluorescence polarization, total intensity, primary screen (AID 588519); for z-score: compound at 16.7 µg/mL
Settings: stronger effect = lower value; for % elongation: compound at 16.7 µg/mL; for z-score: measured here: FP z-score
[1] = measured here: total intensity read-out

Genome polyprotein (Poliovirus type 1 (strain Mahoney)), sequence (P03300 1749-2209 limits assumed): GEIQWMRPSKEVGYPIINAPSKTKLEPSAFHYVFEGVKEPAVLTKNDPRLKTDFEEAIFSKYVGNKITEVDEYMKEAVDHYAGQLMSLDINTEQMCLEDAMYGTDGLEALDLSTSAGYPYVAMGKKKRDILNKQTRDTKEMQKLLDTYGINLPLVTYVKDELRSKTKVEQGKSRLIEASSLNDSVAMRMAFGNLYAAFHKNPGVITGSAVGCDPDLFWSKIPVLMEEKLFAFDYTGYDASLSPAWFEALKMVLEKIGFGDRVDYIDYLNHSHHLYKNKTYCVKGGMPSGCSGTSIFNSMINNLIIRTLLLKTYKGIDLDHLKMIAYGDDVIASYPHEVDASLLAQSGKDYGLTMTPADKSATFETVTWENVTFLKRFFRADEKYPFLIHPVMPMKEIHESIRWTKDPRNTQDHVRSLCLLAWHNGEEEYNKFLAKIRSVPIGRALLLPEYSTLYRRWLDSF

| SMILES | % elongation | z-score | % elongation [1] |
| --- | --- | --- | --- |
| NS(=O)(=O)c1ccc(CCN(Cc2nc3ccsc3c(=O)[nH]2)Cc2nc3ccsc3c(=O)[nH]2)cc1 | 111% (inactive) | 1.1 | 110% |
| CN(C)/C=N/N=C(\Cc1nc2ccccc2[nH]1)c1ccccc1 | 102% (inactive) | 0.2 | 106% |
| COC(CNC(=O)c1ccc2c(c1)N(Cc1cc(C)ccc1C)C(=O)c1ccccc1S2=O)OC (stereo not given) | 99% (inactive) | -1.1 | 103% |
| Cc1ccc2nc(Nc3ccccc3)cc(C)c2c1 | 110% (inactive) | 0.8 | 111% |
| CCOC(=O)c1c(NC(=O)Cc2coc3ccc(CC)cc23)sc2c1CCC2 | -3% (active) | -8.5 | 25% |
| CC1(C)CC(=O)C=C(Nc2sc3c(c2C#N)CCCC3)C1 | 98% (inactive) | -1 | 97% |
| CCN(CC)CCNC(=O)c1cc2c(=O)oc3ccc(C)cc3c2s1 | 89% (active) | -1.5 | 89% |
| Cc1cc(C(=O)COC(=O)c2ccc(S(=O)(=O)NCc3ccco3)cc2)c(C)n1C | 101% (inactive) | -0.2 | 100% |
| CC(C)(C)NC(=O)C1CCN(S(=O)(=O)c2ccccc2)CC1 | 101% (inactive) | 0.1 | 103% |
| COc1ccccc1NC(=O)Nc1cc(C(C)(C)C)nn1-c1ccccc1 | 105% (inactive) | 0.5 | 102% |
| O=C(CSC(=S)N1CCCC1)Nc1ccccc1OC(F)F | 105% (inactive) | 0.5 | 104% |
| Cc1sc2nc(COC(=O)C(NC(=O)c3ccco3)C(C)C)[nH]c(=O)c2c1C (stereo not given) | 94% (inactive) | -1.2 | 219% |
| COC(=O)c1c(NC(=O)CCCOc2ccccc2)sc2c1CCC(C)C2 (stereo not given) | 105% (inactive) | 0.2 | 112% |
| C#CCN1CCS(=O)(=O)CC1 | 100% (inactive) | -0.3 | 103% |
| CCc1nc(NCc2ccccc2)c(C#N)c2c1COC(C)(C)C2 | 107% (inactive) | 0.4 | 112% |
| Cc1c(S(=O)(=O)O)oc2c1C(=O)C(=O)c1c-2ccc2c1CCCC2(C)C | 87% (active) | -1.4 | 88% |
| O=C(O)CSc1nnc(-c2ccccc2)n1-c1ccccc1 | 101% (inactive) | -0.2 | 102% |
| COc1ccccc1C(=O)COC(=O)COc1ccc(C#N)cc1 | 108% (inactive) | 0.7 | 108% |
| C=CCn1c(SCC#N)nc2c(c1=O)C1(CCCCC1)Cc1ccccc1-2 | 102% (inactive) | 0.1 | 103% |
| CC[N+](C)(CC)CCC[n+]1c(-c2ccccc2)c2cc(N)ccc2c2ccc(N)cc21 | -41% (active) and -58% (active) and 65% (active) | -17 and -9.9 and -6.6 | -18% and -15% and 39% |
| CCCCC(=O)Nc1sc2c(c1C#N)CCCC2 | 92% (inactive) | -1.4 | 100% |
| CCN(C(=O)CSc1nnc2scc(-c3cccc(OC)c3)n12)c1ccccc1 | 103% (inactive) | 0.2 | 100% |
| Cc1cc(Sc2nnc(C)s2)c2ccccc2n1 | 86% (active) | -1.5 | 83% |
| Cc1cccc(-n2c(Cn3ccc(C)n3)n[nH]c2=S)c1 | 104% (inactive) | 0.5 | 105% |
| CCn1c(=O)c(=O)n(CC)c2cc(N3CCCCC3)c(NC(=O)c3cccc(F)c3)cc21 | 104% (inactive) | -0.3 | 107% |
| Cc1c(C=Nc2ccc(S(=O)(=O)N(C)C)cc2)c(O)n(C)c(=O)c1C#N | 104% (inactive) | 0.1 | 114% |
| O=C1S/C(=C/c2cc3c(cc2Cl)OCO3)C(=O)N1c1ccccc1 | 100% (inactive) | -0.4 | 103% |

| SMILES | % elongation | z-score | % elongation [1] |
| --- | --- | --- | --- |
| Cc1cc(NC(=O)c2ccccc2C)no1 | 103% (inactive) | 0.4 | 103% |
| COc1ccccc1CNCc1ccc(C(=O)O)s1 | 108% (inactive) | 0.4 | 113% |
| CCCCCCn1nnc2sc(-c3ccccc3)cc2c1=O | 121% (inactive) | 2.3 | 118% |
| Cc1cc(C)c2nc3nc(C)cc(C)c3c(N)c2c1 | 90% (active) | -2.4 | 76% |
| CCN(CC(=O)Nc1ccc(S(=O)(=O)N2CCCC2)cc1)CC(=O)Nc1cccc(OC)c1 | 89% (active) | -1.2 | 88% |
| O=C(Nc1ccc(S(=O)(=O)C(F)F)cc1)c1cccnc1N1CCCC1 | 102% (inactive) | -0.3 | 104% |
| O=S(=O)(c1cc(S(=O)(=O)C(F)(F)F)c(Cl)c(S(=O)(=O)C(F)(F)F)c1)C(F)(F)F | 98% (inactive) | -0.2 | 95% |
| Clc1ccc(/C=N\N2CCN(c3ccccc3)CC2)cc1 | 108% (inactive) | 1.3 | 100% |
| Cc1[nH]nc2c1C1C(C2)C1(C)C (stereo not given) | 76% (active) | -7.4 | 105% |
| Cc1ccc(-n2c(=O)c3cccnc3n2CC(=O)Nc2ccccc2C(F)(F)F)cc1C | 110% (inactive) | 0.2 | 105% |
| CCOc1ccc(NC(=O)c2c(NCc3cccc(OC)c3OC)sc3c2CCC3)cc1 | 108% (inactive) | 0.4 | 114% |
| CCOc1ccc(N2CC(c3nc4ccccc4n3CCOc3ccc(OC)cc3)CC2=O)cc1 (stereo not given) | 111% (inactive) | 0.9 | 107% |
| Cc1ccc(Cn2nc(C)c(/C=C/C(=O)OCc3nc4ccccc4c(=O)n3CC#N)c2C)cc1 | 108% (inactive) | 0.9 | 119% |
| O=C(Nc1sc2c(c1C(=O)NCCc1ccccc1)CCC2)c1ccco1 | 103% (inactive) | 0.4 | 105% |
| O=C(Cc1ccccc1)Nc1sc2c(c1C(=O)Nc1ccc(Br)cc1)CCC2 | 102% (inactive) | -0.1 | 106% |
| CCCCN(C)C(=O)C1CCCN(c2nnc(C)c3c(C)n(-c4ccccc4)nc23)C1 (stereo not given) | 101% (inactive) | -0.1 | 103% |
| Sc1ccc2ccccc2c1 | 90% (active) | -1.5 | 91% |
| O=C(Nc1ccccc1I)C1CCCO1 (stereo not given) | 101% (inactive) | 0.2 | 100% |
| O=C(CSc1nnnn1-c1ccccc1)NCCC12CC3CC(CC(C3)C1)C2 | 102% (inactive) | -0.1 | 107% |
| Cc1nc2ccccc2nc1OCC(=O)N(C1CCCCC1)C1CCCCC1 | 99% (inactive) | -0.3 | 97% |
| CCOc1ccccc1N(CC(=O)NC)S(C)(=O)=O | 102% (inactive) | 0.4 | 103% |
| CCOC(=O)c1c(NC(=O)c2cc(-c3ccc(Cl)cc3)on2)sc2c1CCCC2 | 84% (active) | -3 | 85% |
| Cc1cc(C)c(C(=O)COC(=O)c2ccc(N(C)C)cc2)c(C)c1 | 104% (inactive) | -0.3 | 97% |
| COc1ccc(O)c(C(=O)c2cnn3c(N)nnc3c2)c1 | 84% (active) | -2.3 | 84% |
| COc1ccc(Cc2nnc(SCC(=O)Nc3ccc(S(=O)(=O)N4CCCCCC4)cc3)o2)cc1 | 104% (inactive) | 0.4 | 102% |
| CCSc1nnc(NC(=O)/C=C/c2ccc3c(c2)OCCO3)s1 | 85% (active) | -3.6 | 91% |
| O=C(Nc1cccc(Cl)c1)N1CCC(n2nnc3cc(F)ccc32)CC1 | 102% (inactive) | 0.2 | 100% |

| SMILES | % elongation | z-score | % elongation [1] |
| --- | --- | --- | --- |
| O=C(Nc1ccccc1)C(=S)Nc1ccccc1 | 87% (active) | -1.9 | 88% |
| CC(=O)Nc1c(C)ccc(NC(=O)C2C(C=C(C)C)C2(C)C)c1C (stereo not given) | 102% (inactive) | -0.1 | 102% |
| O=C(c1cccc(Cl)c1)N1CCN(CCc2ccncc2)CC1 | 21% (active) | -6.3 | 37% |
| Cc1ccc(NC2=C/C(=N/S(=O)(=O)c3ccc(F)cc3)c3ccccc3C2=O)cc1C | 102% (inactive) | 0.1 | 106% |
| Cc1nc(N(CC(=O)OC2CC(C)CCC2C(C)C)S(=O)(=O)c2ccc(N)cc2)c(C)n1N (stereo not given) | 102% (inactive) | 0.1 | 92% |
| O=C1Cc2ccccc2C(=O)N1Cc1ccccn1 | 85% (active) | -1.9 | 83% |
| Cc1[nH]c(=O)[nH]c(=O)c1N | 100% (inactive) | -0.5 | 100% |
| N#CC(=C1C(=O)c2ccccc2C1=O)c1nc2ccccc2[nH]1 | 80% (active) | -2.3 | 88% |
| CCn1c(SCc2cc(=O)oc3cc(NC(C)=O)ccc23)nnc1-c1ccccc1 | 100% (inactive) | -0.5 | 111% |
| CCNC(=O)C1CCCN(S(=O)(=O)N(CC)c2ccc(OCC)cc2)C1 (stereo not given) | 103% (inactive) | 0.5 | 105% |
| O=C(NC1CCCCC1)c1ccc(-n2ccc3ccccc32)s1 | 100% (inactive) | -0.2 | 101% |
| Cc1ccc(C)c(NC(=O)C(c2ccccc2)N2CCCCC2C(N)=O)c1 (stereo not given) | 97% (inactive) | -0.5 | 103% |
| CN(C)C(=O)CCSc1nc2cc(Cl)ccc2o1 | 103% (inactive) | 0.3 | 102% |
| CCCCN(C)C(=O)C1CCN(c2nn3cc(-c4ccc(OC)cc4)nc3s2)CC1 | 104% (inactive) | 0.4 | 105% |
| N#CC1=C2Sc3ccccc3N2CC1=O | 97% (inactive) | -1 | 165% |
| CC(C)n1c(-c2ccncc2)n[nH]c1=S | 102% (inactive) | 0.7 | 103% |
| CCOC(=O)C1(C(=O)OCC)CCN(S(=O)(=O)c2ccc(C)cc2)c2ccccc2C1=O | 107% (inactive) | 0.2 | 102% |
| OC(c1nc2ccccc2[nH]1)C(O)C(O)C(O)c1nc2ccccc2[nH]1 (stereo not given) | 99% (inactive) | -0.6 | 104% |
| O=C(CCc1ccccc1)NCC1COC2(CCCCC2)O1 (stereo not given) | 106% (inactive) | 0.3 | 112% |
| O=C(CSc1nnc(-c2c[nH]c3ccccc23)o1)NCC1CN(Cc2ccccc2)CCO1 (stereo not given) | 105% (inactive) | 0.1 | 109% |
| CC(c1ccccc1)n1c(N)c(C#N)c2nc3ccccc3nc21 (stereo not given) | 97% (inactive) | -1.4 | 106% |
| O=c1c(C=Nc2cc(Cl)ccc2O)c(O)n(C2CCCCC2)c(=O)n1C1CCCCC1 | 100% (inactive) | 0 | 100% |
| C=CCSc1nnc(NC(=O)CSc2nc(C)cc(=O)[nH]2)s1 | 88% (active) | -4 | 65% |
| CC(C)(C)C1C/C(=C/c2ccco2)C(=O)/C(=C/c2ccco2)C1 (stereo not given) | 76% (inactive) | -3.3 | 189% |
| COc1ccc(Cl)cc1N(C)C(=O)c1cc2c(=O)oc3ccc(C)cc3c2s1 | 107% (inactive) | 0.4 | 113% |
| CCN(CC)C(=O)C1Sc2nnc(-c3ccccc3)n2NC1c1ccccc1 (stereo not given) | 101% (inactive) | 0.1 | 102% |
